According to ChEMBL document CHEMBL3433997, “St. Jude Leishmania screening dataset” (2016):

Columns and labels:
Type in all cases: functional
[1] = molecular target: Solute carrier family 2, facilitated glucose transporter member 1 (Homo sapiens) (UniProt P11166); assay: ST_JUDE_LEISH: Cytotoxicity at 2uM final concentration against transgenic Leishmania Mexicana promastigotes LmGLUT1 that are glucose transport deficient and complemented with the human glucose transporter GLUT1. Activity is measured by DNA content using SYBR green in vitro
[2] = molecular target: Hexose transporter 1 (Plasmodium falciparum) (UniProt O97467); assay: ST_JUDE_LEISH: Cytotoxicity at 2uM final concentration against transgenic Leishmania Mexicana promastigotes LmPfHT that are glucose transport deficient and complemented with the Plasmodium falciparum hexose transporter. Activity is measured by DNA content using SYBR green in vitro
[3] = molecular target: Glucose transporter (Leishmania mexicana) (UniProt O61059); assay: ST_JUDE_LEISH: Cytotoxicity at 2uM final concentration against transgenic Leishmania Mexicana promastigotes LmGT2 that are glucose transport deficient and complemented with the L. Mexicana glucose transporter 2. Activity is measured by DNA content using SYBR green in vitro

Sequence of Solute carrier family 2, facilitated glucose transporter member 1 (Homo sapiens) (P11166 whole entry): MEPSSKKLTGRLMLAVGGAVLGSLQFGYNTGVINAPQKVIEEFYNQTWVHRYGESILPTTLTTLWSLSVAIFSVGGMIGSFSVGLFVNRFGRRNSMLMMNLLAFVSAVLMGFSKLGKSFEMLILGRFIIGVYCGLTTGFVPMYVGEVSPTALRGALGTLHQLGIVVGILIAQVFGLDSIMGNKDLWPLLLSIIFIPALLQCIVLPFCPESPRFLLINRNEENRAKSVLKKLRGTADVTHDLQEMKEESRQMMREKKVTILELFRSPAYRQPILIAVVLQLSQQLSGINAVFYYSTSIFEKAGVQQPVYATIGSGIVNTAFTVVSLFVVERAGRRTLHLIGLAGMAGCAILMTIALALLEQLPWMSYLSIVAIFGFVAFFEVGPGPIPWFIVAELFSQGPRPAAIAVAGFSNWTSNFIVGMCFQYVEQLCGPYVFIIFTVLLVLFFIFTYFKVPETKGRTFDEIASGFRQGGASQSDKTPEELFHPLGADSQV

SMILES	inhibition [1]	inhibition [2]	inhibition [3]
Cc1cc(Nc2ccc(Cl)cc2)n2nc(C(F)(F)F)nc2n1	0.02%	0.17%	0.13%
Clc1cccc(C=NNc2ccnc3cc(Cl)ccc23)c1	-1.51%	-2.17%	-3.26%
CCCOc1ccc(OCCCON2C(=N)N=C(N)NC2(C)C)cc1	1.05%	0.05%	0.28%
O=C(NCCCCN1CCC(C(c2ccccc2)c2ccccc2)CC1)c1ccc(NC(=O)c2ccc(Cl)cc2)cc1	-0.78%	-0.4%	-1.74%
C[C@@H]([C@@H](CCCc1ccc(Cl)cc1)C(=O)N[C@H](C(=O)Nc1cccnc1)C(C)(C)C)N(O)C=O	1.13%	0.19%	1.52%
CCCC(C)c1ccc(N2C(N)=NC(N)=NC2(C)C)cc1 (centres undefined)	2.85%	2.75%	0%
COc1cc2nc(NCCCO)nc(Nc3ccc(Oc4ccccc4)cc3)c2cc1OC	6.51%	6.09%	4.69%
CO/C(=C\C=C\c1cc2cc(Cl)c(Cl)cc2[nH]1)C(=O)NCCCN1CCN(C2CCCCC2)CC1	8.66%	5.7%	2.31%
COC(=O)C(Cc1ccccc1)C(CSCc1ccc(OC)cc1)C(=O)N[C@@H](C(=O)OC(C)(C)C)c1ccc(C(C)(C)C)cc1 (some centres undefined)	4.24%	4.41%	5.18%
CCOc1ccc(-c2nonc2NC(=O)c2ccccc2)cc1OCC	4.72%	2.09%	3.26%
CCCNC(=O)c1ccnc(-c2ccc(CNC3Cc4ccccc4C3)cc2)c1	1.45%	1.35%	-0.22%
c1cc(CN2CCc3ccccc3CC2)cc(-c2c[nH]c3nc(NC4CCCC4)ncc23)c1	-0.02%	-0.68%	0.91%
CCCNCc1ccc(-c2ccc(CN(CCOC)C(=O)CCc3ccc(OC)cc3)cc2)nc1	0.6%	-1.02%	1.11%
O=C(NCCN1CCCC1)c1cccc(-c2ccc(-c3nc4cc(F)ccc4[nH]3)s2)c1	2.21%	2.37%	3.1%
N#Cc1cc([N+](=O)[O-])ccc1-n1nc(-c2cccc(Cl)c2)n(Cc2ccco2)c1=S	1.94%	1.56%	-3.52%
CCN1CCN(c2cc(C)c3cc(NC(=O)c4cccc(Cl)c4)ccc3n2)CC1	7.2%	9.24%	8.84%
CCCCc1ccc(NC(=O)Nc2cccc(CCNCc3ccccc3)c2)cc1	11.8%	11.4%	10.2%

SMILES	inhibition [1]	inhibition [2]	inhibition [3]
CC(CCCC(=O)Nc1ccc(CC(C)NCCc2cccc(Cl)c2)cc1)NCCc1cccc(Cl)c1 (centres undefined)	2.68%	0.02%	1.32%
Cc1cccc2nc(-c3ccc(-c4cccc(NC(=O)NCc5ccccc5)c4)cc3)[nH]c12	0.35%	1.64%	1.98%
Nc1nc(N)c2c(ccc3c2cnn3Cc2cccnc2)n1	39.8%	51.2%	38.1%
CCCCCC(C)C(C)c1cc(O)c2c(c1)OC(C)(C)CC2(O)c1ccccn1 (centres undefined)	1.35%	2.79%	3.05%
Cc1ccc2[nH]c(C)cc(=NN=Cc3cccc(Cl)c3)c2c1	2.87%	0.92%	2.31%
O=C(Nc1cccc(Cl)c1)N(CCCn1ccnc1)Cc1csc(-c2ccc(CNCc3ccccc3)cc2)n1	5.54%	3.76%	4.27%
Cc1cc(OCc2ccncc2)cc2c1C(=O)CC(C)(C)O2	-0.52%	2.18%	0.39%
CCCCNCc1ccc(-c2nc(CN(Cc3ccc(Cl)c(Cl)c3)S(=O)(=O)c3ccc(NC(C)=O)cc3)cs2)cc1	2.51%	0.43%	2.51%
CCOCCCNc1sc(S(=O)(=O)c2ccccc2)nc1S(=O)(=O)c1ccc(C)cc1	8.93%	8.79%	9.56%
CCCn1c(Sc2ccc(C#N)c([N+](=O)[O-])c2)nnc1-c1ccc(OC)cc1	1.76%	0.24%	-0.23%
CN(Cc1cccc(F)c1)C1CCN(c2cc(NC(=O)c3ccc(F)cc3)ccn2)CC1	6.99%	6.01%	6.94%
NCC1CCCN1Cc1cccc(-c2ccc(-c3nc4cc(C(F)(F)F)ccc4[nH]3)cc2)c1 (centres undefined)	0.06%	0.65%	-0.43%
COc1ccc(NC(=O)N2CCN(CCCCCNC(=O)/C=C/c3ccc(C(F)(F)F)cc3)CC2)cc1Cl	2.21%	1.82%	1.35%
CCCCc1ccc(CCNCCCCCCNCCc2ccc(O)c(O)c2)cc1	0.01%	-0.03%	-1.2%
C[C@H]1CN(Cc2cccc(-c3cc(CNC(=O)c4cccc(CN5CCN(C/C=C/c6ccccc6)CC5)c4)ccc3F)c2)CCN1	11.6%	10.6%	12.7%
NC(=O)c1cnc2cc(-c3ccoc3)ccc2c1Nc1ccc(NC(=O)Nc2ccccc2Cl)cc1	2.28%	0.16%	-3.01%
